Over roughly 1,400 sequences, “thermal melting temperature (Tm) of peptide-HLA complex” has its median near 60; the lowest 2% begin near 45. The full list was thinned out, with the lowest values kept by preference.
target: HLA-B*07:02; assay: thermal melting temperature (Tm) of peptide-HLA complex; higher = more thermostable pHLA complex; conditions: C1R-B*07:02
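Also: lysates heated 10 min at 37–73 °C, complexes pulled down with pan-HLA I antibody, peptide signal by DIA-MS relative to 37 °C, Tm where half the complex is unfolded.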

Sequence | thermal melting temperature [°C]
APAPPTTTTI | 61
FPNIPGKSL | 62
SPASRSISL | 61
GPIYPGHGM | 59.2
APKSPSSEWL | 51.9
NPRLNILDTL | 51.2
SPASFLRSL | 40.6
APDKHHITPLL | 43.7
TPMPKDVRQSL | 44.5
RPALPSTQQL | 57.6
YPRAQLEVSAL | 61.5
APRWLEEEAAL | 62.7
IPIGGGTSV | 41.6
YPRMQVTVF | 61.9
VPMPLPTVL | 62.6
QPASFAVSL | 62.8

Reference: the supplement of paper PMC7726561
